These results are taken from PubChem BioAssay AID1048 (The Scripps Research Institute Molecular Screening Center, 2008).

Among all 99,000 compounds or so, about 390 (0.39%) were called active. The list comes from a sample in which actives are over-represented; it also holds similar structures and randomly drawn compounds. A number with no mark means an inactive call. Rule as the data show it: active = TR-FRET ratio above about 2000; inactive = the rest.

This test in a line: TR-FRET detection interference compounds, artefact control for PPARgamma SRC-3 recruitment agonists, biochemical, TR-FRET ratio (AID 1048). Conditions: TR-FRET artefact counter-screen, PPARgamma/SRC-3 format; at 8 µM; hits give high values. Background: In TR-FRET formats the signal depends on donor and acceptor labels being close together.
`Cn1nnnc1NCc1ccc(Cl)c(Cl)c1`: the TR-FRET ratio is 1750.

For `CCOC(=O)c1c(NC(=O)CNC2CCCc3ccccc32)sc(C(N)=O)c1C` (stereo not given), the TR-FRET ratio was 2120 (active).

Regarding `Cc1cccc(OCc2ccc(C(=O)Nc3ccc(F)cc3)cc2)c1`, the TR-FRET ratio is 1440.

On to `CC(NC(=O)COC(=O)c1ccc(Cl)cc1O)c1ccc(F)cc1` (stereo not given), for which the TR-FRET ratio is 1480.

For the compound `COc1cc(CNc2ncn[nH]2)ccc1OCc1ccccc1C`, the TR-FRET ratio was 1650.

Consider `CCOC(=O)c1c(NC(=S)Nc2ccccc2C)sc2c1CCC2`, for which the TR-FRET ratio was 1790.

In the case of `CCN(C(=O)COC(=O)/C=C/c1nc2ccccc2s1)C1CCS(=O)(=O)C1` (stereo not given), the TR-FRET ratio was 1560.

On to `CCN(C(=O)COC(=O)c1cc(NS(=O)(=O)c2ccc(Cl)c([N+](=O)[O-])c2)ccc1O)C1CCCCC1`, for which the TR-FRET ratio is 1460.

In the case of `Cc1ccnc(NC(=O)CCC(=O)N(CC(=O)NCCc2ccccc2)Cc2cccs2)c1`, the TR-FRET ratio was 1720.

For the compound `Cc1cc(C(=O)CC#N)c(C)n1-c1c(C)n(C)n(-c2ccccc2)c1=O`, the TR-FRET ratio is 1450.

Regarding `CCc1cc(CNC(=O)CC2C(=O)NCCN2CC2CCCCC2)on1` (stereo not given), the TR-FRET ratio is 1630.

Take `C/C(N)=C(/C#N)C(=O)COC(=O)c1cc(-c2ccccc2)nc2ccc(Br)cc12`: the TR-FRET ratio was 1450.

On to `Cc1cccc(C)c1NC(=O)C1(C)c2cccc[n+]2CC(=O)N1Cc1cccs1` (stereo not given), for which the TR-FRET ratio is 1340.

In the case of `Cn1c(=O)cc(SCC(=O)N2CCCC2)c2cc(Cl)ccc21`, the TR-FRET ratio was 3460 (active).

Take `CC1Cc2ccccc2N1C(=O)CSc1nnc(C2CC2)n1C` (stereo not given): the TR-FRET ratio was 1630.

`CCc1ccc(-n2c(SCc3cc(=O)n4cc(Br)ccc4n3)nc3[nH]ncc3c2=O)cc1`: the TR-FRET ratio was 2480 (active).

As for `Cc1nc(N2CCC(C)CC2)c2c(C)c(C(=O)Nc3cc(F)ccc3C)sc2n1`, the TR-FRET ratio was 2360 (active).

Take `CCN(CC(=O)NCCc1ccccc1)S(=O)(=O)c1ccc(C)cc1`: the TR-FRET ratio is 1520.

Consider `Cc1ccc(C(=O)NCC(=O)O)s1`, for which the TR-FRET ratio is 1560.

`CN(c1ccccc1)c1nc(N)c([N+](=O)[O-])c(NCc2ccco2)n1`: the TR-FRET ratio was 1700.

Regarding `COc1ccc(C2(CNC(=O)Cc3ccc(OC)c(OC)c3)CCCC2)cc1`, the TR-FRET ratio is 1430.

As for `O=c1c2sccc2nc(SCc2cc(=O)n3ccccc3n2)n1-c1ccc(Br)cc1`, the TR-FRET ratio was 1730.

Turning to `O=S(=O)(NC1CC1)c1ccc2c3c(cccc13)CC2`, the TR-FRET ratio was 1560.

With `Cc1ccc(S(=O)(=O)NCCC(=O)Nc2ccc(C)c(Cl)c2)cc1C`, the TR-FRET ratio was 1640.

For `O=C(CSc1cccc[n+]1[O-])NCCCc1ccccc1`, the TR-FRET ratio was 1360.

On to `S=c1[nH]nc(COc2ccccc2)n1-c1ccccc1`, for which the TR-FRET ratio is 1490.

Turning to `CCOc1ccc(NC(=O)CSc2ncnc3c2sc2ccccc23)cc1`, the TR-FRET ratio was 3140 (active).

As for `Cc1ccccc1-c1n[nH]c(=S)n1C`, the TR-FRET ratio is 1470.

`CCN(CC)CC(=O)Nc1sc2c(c1C(=O)c1ccccc1C)CCC2`: the TR-FRET ratio was 1510.

As to `S=c1[nH]nc(-c2ccccc2)n1/N=C/c1c[nH]c2ccccc12`, the TR-FRET ratio was 1470.

On to `O=C(Nc1c2c(nc3ccccc13)CCCC2)c1ccccc1Br`, for which the TR-FRET ratio was 1760.

As to `CN(C)/N=C/c1cn(-c2ccccc2)nc1-c1cccnc1`, the TR-FRET ratio was 1610.

Regarding `COc1ccc(NS(=O)(=O)c2cc(NC(=O)C3CCCCC3)ccc2N2CCOCC2)cc1`, the TR-FRET ratio was 1510.

Consider `CCOC(=O)c1c(NC(=O)CSc2cn(CC)c3ccccc23)sc2c1CCC2`, for which the TR-FRET ratio is 1590.

On to `CN(Cc1ccccn1)Cc1nc(-c2ccc(Cl)cc2)no1`, for which the TR-FRET ratio is 1430.

Turning to `O=C(NCCCN1CCOCC1)c1ccc(N2CCCC2)c([N+](=O)[O-])c1`, the TR-FRET ratio was 1590.

For the compound `Cc1ccc(C(=O)OC(C)CN2CCOCC2)cc1` (stereo not given), the TR-FRET ratio was 1500.

For the compound `CC(C)CNC(=O)C(=O)Nc1ccc(N(C)C)cc1`, the TR-FRET ratio is 1510.

As to `O=C(Nc1ccncc1)c1cc(-c2ccccn2)nc2ccc(Br)cc12`, the TR-FRET ratio was 1720.

With `Cc1ccc2c(c1)C1CN(C)CCC1N2C(=S)Nc1ccc(Cl)cc1Cl` (stereo not given), the TR-FRET ratio is 1610.

Consider `Cc1cccc(-c2ncc(CN3CCC(CO)(CCCc4ccccc4)CC3)cn2)c1`, for which the TR-FRET ratio is 1420.

As for `O=C(COC(=O)c1c2c(nc3ccccc13)CCCC2)c1ccc(Br)s1`, the TR-FRET ratio was 4220 (active).

Take `COn1c(-c2ccc(Cl)cc2Cl)nc2ncccc21`: the TR-FRET ratio is 1970.

As for `Cc1c(C(N)=O)sc2ncn(CCOc3ccccc3)c(=O)c12`, the TR-FRET ratio is 1550.

For `COc1cc(CN(C)Cc2nc3cc(C(F)(F)F)ccc3c(=O)[nH]2)ccc1OC(F)F`, the TR-FRET ratio is 1340.

With `Cc1nc(N2CCN(c3ccccn3)CC2)c2c(C)c(C(=O)Nc3ccc(F)cc3)sc2n1`, the TR-FRET ratio is 1960.

In the case of `CC(C)(C)c1ccc(NC(=O)COC(=O)CCc2nc3ccccc3c(=O)[nH]2)cc1`, the TR-FRET ratio was 1560.

With `CCCOc1ccc(N/C=C/C(=O)C(C)(C)C)cc1`, the TR-FRET ratio was 1370.

`C(=N/Nc1cc(N2CCOCC2)nc(N2CCOCC2)n1)/c1ccccc1`: the TR-FRET ratio was 1290.

With `COC(=O)c1ccc(C(=O)OC)c(NC(=S)N2CCN(c3ccc(F)cc3)CC2)c1`, the TR-FRET ratio is 1500.

As for `CCc1nnc(NC(=O)CSc2nnnn2-c2cccc(C(C)=O)c2)s1`, the TR-FRET ratio was 1550.

For the compound `C=CCn1nc(-c2ccccc2)c2c(C)onc2c1=O`, the TR-FRET ratio was 1650.

With `CN(C)c1ccc(N/C=C/C(=O)C(F)(F)F)cc1`, the TR-FRET ratio is 2070 (active).

With `O=C(Nc1ccc([N+](=O)[O-])cc1)C1CC12CCC2` (stereo not given), the TR-FRET ratio was 1620.

In the case of `O=C1CCCC(O)=C1N=Nc1ccc2ncsc2c1`, the TR-FRET ratio was 1660.

Turning to `COc1ccc(OC)c(C(=O)c2ccc(C(=O)N3CCN(Cc4csc(C)n4)CC3)cc2)c1`, the TR-FRET ratio was 1600.

For the compound `COc1ccc2c(c1)C(SCC(=O)NCc1ccccc1)CC(C)(C)O2` (stereo not given), the TR-FRET ratio is 1590.

Turning to `CCC(=O)Nc1cc(C(F)(F)F)ccc1N1CCCC1`, the TR-FRET ratio is 1710.

Regarding `Cc1ccc(-c2cc(C(=O)NCc3cn(C)nc3C)c3cc(Br)ccc3n2)cc1`, the TR-FRET ratio is 3150 (active).

For `COc1ccccc1NC(=O)COC(=O)Cc1ccc(S(=O)(=O)N2CCCCC2)s1`, the TR-FRET ratio was 1680.

Turning to `CN1/C(=C\C(=O)c2cccnc2Cl)C(C)(C)c2ccccc21`, the TR-FRET ratio is 1630.

For `O=C(NCc1ccc(F)cc1)C(c1ccccc1)N(C(=O)c1csnn1)C1CC1` (stereo not given), the TR-FRET ratio is 1460.

As to `COc1ccc(-n2c(=S)[nH]c3sc4c(c3c2=O)CCc2ccccc2-4)cc1`, the TR-FRET ratio was 1560.

In the case of `CC(=O)Nc1ccccc1OC(C)C(=O)N1CCC(C)CC1` (stereo not given), the TR-FRET ratio was 1390.

As for `CCOc1ccc(N2C(=O)CN(c3cccc4ccccc34)C2=S)cc1`, the TR-FRET ratio was 1810.

As to `Fc1ccccc1Cc1ccc(Cl)nn1`, the TR-FRET ratio is 1250.

On to `CN(C)c1nc(-c2cccnc2)nc(-c2ccc(Cl)cc2)c1C#N`, for which the TR-FRET ratio was 1720.

In the case of `Cc1ccc(NC(=O)NNC(=O)c2sccc2-n2cccc2)cc1`, the TR-FRET ratio was 1310.

With `O=C(N1CCCCC1)N1CCN(C(=O)N2CCCCC2)CC1`, the TR-FRET ratio is 1530.

Consider `Cc1csc(CN(C)C(=O)CC2C(=O)NCCN2CC(C)(C)C)n1` (stereo not given), for which the TR-FRET ratio was 1590.

As to `O=C(Nc1cccc(Cl)c1)c1cc([N+](=O)[O-])ccc1N1CCN(CCO)CC1`, the TR-FRET ratio was 1540.

Consider `Cc1cc(C2=NNC(=Nc3ccc(S(=O)(=O)N4CCOCC4)cc3)SC2)c(C)n1CC1CCCO1` (stereo not given), for which the TR-FRET ratio is 1650.

As to `O=C(Nc1ccc2ccccc2c1)/C(=C\c1ccc2c(c1)OCO2)NC(=O)c1ccco1`, the TR-FRET ratio is 1560.

Turning to `CCSc1nc(C)c(CCOc2cccc(C)c2)c(=O)[nH]1`, the TR-FRET ratio is 1860.

Take `COc1ccc2cc(CCl)c(Cl)nc2c1`: the TR-FRET ratio is 1710.

With `CC(C)c1nc(CNC(=O)CC2C(=O)NCCN2Cc2ccoc2)cs1` (stereo not given), the TR-FRET ratio was 1610.

For the compound `CCC(C(=O)OCC(=O)Nc1ccc(C(=O)Nc2ccc(OC)cc2)cc1)c1ccccc1` (stereo not given), the TR-FRET ratio is 1460.

As to `O=C(NCc1cccs1)c1cc(-c2ccccn2)nc2ccc(Br)cc12`, the TR-FRET ratio was 2270 (active).

As for `Cc1ccccc1-c1n[nH]c(=S)n1/N=C/c1ccc(-c2ccccc2Br)o1`, the TR-FRET ratio was 2150 (active).

In the case of `CCn1nc(C)cc1C(=O)N1CCCC(C(=O)c2cccc(OC)c2)C1` (stereo not given), the TR-FRET ratio was 1380.

`OCC1(CCc2ccccc2)CCN(Cc2ccc3nsnc3c2)CC1`: the TR-FRET ratio was 2140 (active).

For `Cc1ccc2nsnc2c1NC(=O)c1ccccc1[N+](=O)[O-]`, the TR-FRET ratio is 1630.

Regarding `CCOc1ccc(CCNC(=O)CSc2cc(=O)n(C)c3ccc(Cl)cc23)cc1OCC`, the TR-FRET ratio was 1800.

As to `CC(=O)c1cccc(CN2CCC(CO)(Cc3ccccc3)CC2)c1`, the TR-FRET ratio was 1520.

Consider `O=C(NNC(=O)c1cc2c(s1)CCCC2)c1ccccc1`, for which the TR-FRET ratio was 1550.

As for `Cc1ccc2[nH]c(C)c(CCNC(=O)NC3CCCCC3)c2c1`, the TR-FRET ratio is 1590.

Regarding `Fc1ccc(COc2cccc(-c3n[nH]c(=S)o3)c2)cc1`, the TR-FRET ratio was 2970 (active).

Consider `CC(C)(C)C1CCC(C(=O)Nc2cccnc2)CC1` (stereo not given), for which the TR-FRET ratio was 1510.

On to `Cc1c(Cl)c([N+](=O)[O-])nn1CC(=O)NCC1CCCO1` (stereo not given), for which the TR-FRET ratio was 1690.

On to `O=C(COC(=O)c1c2c(nc3ccccc13)/C(=C\c1cccs1)CCC2)Nc1ccccc1Cl`, for which the TR-FRET ratio is 1790.

Regarding `CC1COc2ccccc2N1C(=O)c1cccnc1Cl` (stereo not given), the TR-FRET ratio is 1670.

Regarding `CCN(CCCNC(=O)CSc1cc(=O)n(C)c2cc(Cl)ccc12)Cc1ccccc1`, the TR-FRET ratio was 2580 (active).

For the compound `CC(C)(C)NC(=O)c1ccc(Cn2cc(C(F)(F)F)ccc2=O)cc1`, the TR-FRET ratio was 1730.

`O=C(N/N=C/c1ccccn1)C12CC3CC(CC(C3)C1)C2`: the TR-FRET ratio was 1520.

As to `COc1ccc(C(=O)NNc2cc(C)nc(NNC(=O)c3ccc(OC)cc3)n2)cc1`, the TR-FRET ratio was 1420.
